# Measurements from publication PMC12820563, “FoxP3 forms a head-to-head dimer in vivo and stabilizes its multimerization on adjacent microsatellites”.
# The full ranking holds about 16,000 sequences; the median of “rpm ratio (pull-down/input)” is about 0.94, and the highest 2% start at about 1.7. The full list was thinned out, with the highest values kept by preference.
# Biological target: T1, MBP-FoxP1dN (Mus musculus, UniProt P58462 326-579)
# T1 sequence: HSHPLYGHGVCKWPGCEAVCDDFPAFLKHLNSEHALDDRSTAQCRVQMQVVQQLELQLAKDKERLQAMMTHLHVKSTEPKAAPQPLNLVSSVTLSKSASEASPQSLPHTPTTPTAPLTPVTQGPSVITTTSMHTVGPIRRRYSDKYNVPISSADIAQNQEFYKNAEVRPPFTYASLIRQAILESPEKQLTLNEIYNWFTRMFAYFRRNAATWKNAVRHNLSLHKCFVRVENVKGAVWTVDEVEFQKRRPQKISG
# Assay: PD-seq (MBP pull-down with sequencing); 20 mM Tris-HCl pH 7.5, 100 mM NaCl, 1.5 mM MgCl2, 0.4 uM protein, 0.1 uM dsDNA library, 30 min, room temperature, amylose pull-down; high values mean tight binding
# Conditions: protein: recombinant; tags: His6-MBP; chain copies: 2; dsDNA, one strand shown
# Outline: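 The N-terminus-lacking fragment of mouse FoxP3 or FoxP1 carried a His6-MBP tag and was expressed in E. coli. At 0.4 µM it was incubated with 0.1 µM Klenow-filled degenerate double-stranded DNA library for 30 min at room temperature in Tris pH 7.5 buffer with NaCl and MgCl2, and complexes were caught on amylose resin, washed three times, released with proteinase K, PCR-barcoded and Illumina-sequenced. Binding is reads-per-million enrichment of pull-down over input with replicates pooled.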
row,Sequence,binding signal
1,GATGATTGTTCTCCCAGCTGATGAATTAAGGTGCTCGAGTAAACAAATTTTCCTAATCTTTCTGTTCAAGCGCCATCTAC,0.849 RPM ratio (pull-down/input)
2,GATGATTGTTCTCCCAGCTGATGAATTCCAGGCTTCGAGTAAACAAATTTTCCTAATCTTTCTGTTCAAGCGCCATCTAC,0.758 RPM ratio (pull-down/input)
3,GATGATTGTTCTCCCAGCTGATGAATTGTATCAATCGAGTAAACAAATTTTCCTAATCTTTCTGTTCAAGCGCCATCTAC,1.25 RPM ratio (pull-down/input)
4,GATGATTGTTCTCCCAGCTGATGAATTATCTGTATCGAGTAAACAAATTTTCCTAATCTTTCTGTTCAAGCGCCATCTAC,1.1 RPM ratio (pull-down/input)
5,GATGATTGTTCTCCCAGCTGATGAATTGCCAATGTCGAGTAAACAAATTTTCCTAATCTTTCTGTTCAAGCGCCATCTAC,0.943 RPM ratio (pull-down/input)
6,GATGATTGTTCTCCCAGCTGATGAATTTGGGTAATCGAGTAAACAAATTTTCCTAATCTTTCTGTTCAAGCGCCATCTAC,1.27 RPM ratio (pull-down/input)
7,GATGATTGTTCTCCCAGCTGATGAATTTTACGTTTCGAGTAAACAAATTTTCCTAATCTTTCTGTTCAAGCGCCATCTAC,0.852 RPM ratio (pull-down/input)
8,GATGATTGTTCTCCCAGCTGATGAATTGTATTACTCGAGTAAACAAATTTTCCTAATCTTTCTGTTCAAGCGCCATCTAC,1.24 RPM ratio (pull-down/input)
9,GATGATTGTTCTCCCAGCTGATGAATTTGCTGGGTCGAGTAAACAAATTTTCCTAATCTTTCTGTTCAAGCGCCATCTAC,0.859 RPM ratio (pull-down/input)
10,GATGATTGTTCTCCCAGCTGATGAATTGCTTATTTCGAGTAAACAAATTTTCCTAATCTTTCTGTTCAAGCGCCATCTAC,1.62 RPM ratio (pull-down/input)
11,GATGATTGTTCTCCCAGCTGATGAATTTTGTTTATCGAGTAAACAAATTTTCCTAATCTTTCTGTTCAAGCGCCATCTAC,2.61 RPM ratio (pull-down/input)
12,GATGATTGTTCTCCCAGCTGATGAATTTTATGTCTCGAGTAAACAAATTTTCCTAATCTTTCTGTTCAAGCGCCATCTAC,0.899 RPM ratio (pull-down/input)
13,GATGATTGTTCTCCCAGCTGATGAATTGCTGATTTCGAGTAAACAAATTTTCCTAATCTTTCTGTTCAAGCGCCATCTAC,1.31 RPM ratio (pull-down/input)
14,GATGATTGTTCTCCCAGCTGATGAATTAAGTTGATCGAGTAAACAAATTTTCCTAATCTTTCTGTTCAAGCGCCATCTAC,1.17 RPM ratio (pull-down/input)
15,GATGATTGTTCTCCCAGCTGATGAATTTGCTGTTTCGAGTAAACAAATTTTCCTAATCTTTCTGTTCAAGCGCCATCTAC,1.33 RPM ratio (pull-down/input)
16,GATGATTGTTCTCCCAGCTGATGAATTAATCTAATCGAGTAAACAAATTTTCCTAATCTTTCTGTTCAAGCGCCATCTAC,1.1 RPM ratio (pull-down/input)

row,Sequence,binding signal
1,GATGATTGTTCTCCCAGCTGATGAATTGTTGTGCTCGAGTAAACAAATTTTCCTAATCTTTCTGTTCAAGCGCCATCTAC,2.06 RPM ratio (pull-down/input)
2,GATGATTGTTCTCCCAGCTGATGAATTAGTCCTCTCGAGTAAACAAATTTTCCTAATCTTTCTGTTCAAGCGCCATCTAC,0.936 RPM ratio (pull-down/input)
3,GATGATTGTTCTCCCAGCTGATGAATTGTGATCGTCGAGTAAACAAATTTTCCTAATCTTTCTGTTCAAGCGCCATCTAC,1.16 RPM ratio (pull-down/input)
4,GATGATTGTTCTCCCAGCTGATGAATTTTCATCCTCGAGTAAACAAATTTTCCTAATCTTTCTGTTCAAGCGCCATCTAC,0.875 RPM ratio (pull-down/input)
5,GATGATTGTTCTCCCAGCTGATGAATTTTGTCTCTCGAGTAAACAAATTTTCCTAATCTTTCTGTTCAAGCGCCATCTAC,0.968 RPM ratio (pull-down/input)
6,GATGATTGTTCTCCCAGCTGATGAATTTGTATCATCGAGTAAACAAATTTTCCTAATCTTTCTGTTCAAGCGCCATCTAC,1.51 RPM ratio (pull-down/input)
7,GATGATTGTTCTCCCAGCTGATGAATTGACGCCATCGAGTAAACAAATTTTCCTAATCTTTCTGTTCAAGCGCCATCTAC,1.24 RPM ratio (pull-down/input)
8,GATGATTGTTCTCCCAGCTGATGAATTATGACAATCGAGTAAACAAATTTTCCTAATCTTTCTGTTCAAGCGCCATCTAC,1.38 RPM ratio (pull-down/input)
9,GATGATTGTTCTCCCAGCTGATGAATTATAAAAATCGAGTAAACAAATTTTCCTAATCTTTCTGTTCAAGCGCCATCTAC,1.08 RPM ratio (pull-down/input)
10,GATGATTGTTCTCCCAGCTGATGAATTGCAAATATCGAGTAAACAAATTTTCCTAATCTTTCTGTTCAAGCGCCATCTAC,1.85 RPM ratio (pull-down/input)
11,GATGATTGTTCTCCCAGCTGATGAATTTTGTTGGTCGAGTAAACAAATTTTCCTAATCTTTCTGTTCAAGCGCCATCTAC,2.26 RPM ratio (pull-down/input)
12,GATGATTGTTCTCCCAGCTGATGAATTCTGTTTGTCGAGTAAACAAATTTTCCTAATCTTTCTGTTCAAGCGCCATCTAC,2.36 RPM ratio (pull-down/input)
13,GATGATTGTTCTCCCAGCTGATGAATTGTTGTTGTCGAGTAAACAAATTTTCCTAATCTTTCTGTTCAAGCGCCATCTAC,3.2 RPM ratio (pull-down/input)
14,GATGATTGTTCTCCCAGCTGATGAATTAATAACCTCGAGTAAACAAATTTTCCTAATCTTTCTGTTCAAGCGCCATCTAC,1 RPM ratio (pull-down/input)
15,GATGATTGTTCTCCCAGCTGATGAATTGCTTCCTTCGAGTAAACAAATTTTCCTAATCTTTCTGTTCAAGCGCCATCTAC,1.06 RPM ratio (pull-down/input)
